Screening data (PubChem)
Only some compounds are listed: those with a hit (about 7.9% of all), similar ones and a draw of the others.
HCV inhibitor = inhibitors of hepatitis C virus infection | AID 651820 | Potency, µM (highest dose often 41.8 µM), usual class: inhibitors | Huh7.5.1 HCVcc-Cre infection, luciferase reporter, 44 h | 340,000 compounds, 3.4% hits; active = well fitted inhibition curve with a large enough effect; inconclusive = small, poorly fitted or top-dose-only effect, or another doubt; inactive = no such curve, though single readings can be large or run the other way
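Luciferase read-out (15 sec integration) after a 15 min room-temperature substrate step quantifies HCVcc-Cre infection. Cells, 1,000 per well, had compound added 4 h post-plating, then virus at ~0.5 moi, and were cultured 44 h.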
Marburg entry inh = Marburg virus entry inhibition | Marburg virus pseudotyped entry inhibition, cell reporter | Potency, µM (highest dose often 37.8 µM), hits mostly inhibitors | 300,000 compounds, 1.8% hits; calls by dose curve; tested in HEK293 cells
FMDV inh = antivirals against foot and mouth disease virus; FMDV antiviral cell-based qHTS; Potency, µM (titrated, usually from 57.9 µM), usual class: inhibitors; 410,000 compounds, 1.2% hits; calls by dose curve; tested in HEK293T cells; note: read-out not given here; nearly all actives have a fitted effect of over 45% in size
HCMV inh = human cytomegalovirus inhibition. 410,000 compounds, 4.5% hits. activity change, negative = inhibition, % at 57.5 µM. HFF cells, HCMV-luciferase reporter, 72 h; active compounds read low. AID 1259415; in the data active = activity change below about -60%; inconclusive = no clear call, values can overlap the other calls; inactive = above about -39%
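Steps: HFFs plated, 16 h 37C; compounds added; HCMV-luciferase added to MOI 1 PFU/cell; 72 h 37C; OneGlo reagent, 5 min room temperature; luminescence read, normalized to controls.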
LASV entry inh = Lassa virus entry inhibition; Lassa virus pseudotype entry inhibition, cell reporter; Potency, µM (highest dose often 37.9 µM), most hits filed as inhibitors; 300,000 compounds, 1.2% hits; calls by dose curve; tested in HEK293 cells; note: nearly all actives have a fitted effect of over 50% in size
Large screens that a line does not name were inactive; ! = not confirmed by another sample.

O=C1/C(=C\c2cc([N+](=O)[O-])ccc2O)SC(=S)N1Cc1ccc(Cl)cc1	HCV inhibitor inconclusive, FMDV inh inconclusive, HCMV inh -77 (no result: Marburg entry inh, LASV entry inh)
O=C1CCC[C@H]2[C@@H](Cc3ccccc3)[C@@H](NS(=O)(=O)c3cccs3)CC[C@]23CCCN13	none (no result: HCV inhibitor, Marburg entry inh, FMDV inh, LASV entry inh)
CCn1c(-c2ccc(C)cc2)nn(CC(=O)NCCc2ccccc2)c1=S	HCV inhibitor inconclusive, Marburg entry inh 8.9µM, HCMV inh -103, LASV entry inh inconclusive
CC(=O)CSc1nnc(-c2ccc3c(c2)OCO3)o1	Marburg entry inh inconclusive, LASV entry inh inconclusive
COc1cc2c(cc1OC)CN(c1ccc3ccccc3n1)CC2	HCV inhibitor 13µM
CC(=O)C1=C(c2ccc(Cl)c(Cl)c2)N(C(C)=O)n2c(C)nnc2S1	FMDV inh inconclusive, LASV entry inh inconclusive (no result: HCV inhibitor, Marburg entry inh)
OCC1(Cc2cccc(C(F)(F)F)c2)CCN(Cc2cc3ccccc3o2)CC1	Marburg entry inh inconclusive
COc1ccccc1CNc1ncnc2c1c(-c1ccccc1)cn2-c1ccc(Br)cc1	HCMV inh inconclusive (no result: HCV inhibitor, Marburg entry inh)
COc1ccc(C)cc1NC(=O)Nc1ccncc1	HCV inhibitor inconclusive
COC(=O)c1c(Oc2ccc(Br)cc2)nnc(-c2ccccc2)c1-c1ccccc1	Marburg entry inh inconclusive, FMDV inh inconclusive, LASV entry inh inconclusive (no result: HCV inhibitor)
COc1cccc(/C=C/C(=O)OCC(=O)c2c[nH]c3ccccc23)c1	none (no result: Marburg entry inh, LASV entry inh)
OC(CSc1ccccc1)CN1CCN(c2ccccc2)CC1 (stereo not drawn)	Marburg entry inh inconclusive, HCMV inh -102
Cc1ccccc1N1CC(c2nc3ccccc3n2CCC2CCCCC2)CC1=O (stereo not drawn)	FMDV inh inconclusive, HCMV inh inconclusive (no result: HCV inhibitor)
CCOC(=O)c1cc(-c2ccncc2)nc2c1c(C)nn2-c1ccccn1	HCV inhibitor 7.9µM, Marburg entry inh inconclusive, FMDV inh inconclusive, LASV entry inh inconclusive
CCN(CC)c1ccc(N2C(=NC(=O)C3CC3)SC3CS(=O)(=O)CC32)cc1 (stereo not drawn)	none
CS(=O)(=O)c1ccccc1C(=O)Nc1cccc(-c2nc3ccccc3o2)c1	HCV inhibitor 11µM, FMDV inh inconclusive (no result: Marburg entry inh, LASV entry inh)
COc1ccc(CCNCC(O)Cn2c3ccccc3c3ccccc32)cc1OC (stereo not drawn)	HCV inhibitor 11µM, HCMV inh -64 (no result: Marburg entry inh, LASV entry inh)
CCn1cc(C(=O)Nc2cccc(Cl)c2)c2cc(OC)c(OC)cc2c1=O	none (no result: HCV inhibitor)
CCCCCC1CC1C(=O)N/N=C/c1ccc(N(C)C)cc1 (stereo not drawn)	LASV entry inh 0.46µM
COc1cc(C(=O)OCC(=O)c2cc(C)n(CC3CCCO3)c2C)ccc1OCC(=O)N1CCOCC1 (stereo not drawn)	none
Cc1ccnc(NC(=S)NC(=O)/C=C/c2ccccc2)c1	none (no result: FMDV inh)
Cc1cccnc1Nc1nc(-c2ccccn2)cs1	HCV inhibitor inconclusive, Marburg entry inh inconclusive, HCMV inh -106, LASV entry inh 7.1µM
CCc1ccc(N(C(=O)c2ccco2)C(C(=O)NC2CCCC2)c2cccnc2)cc1 (stereo not drawn)	Marburg entry inh inconclusive, HCMV inh inconclusive, LASV entry inh 1µM
CCOC(=O)c1nnc(-c2cccs2)nc1Oc1ccc(Cl)cc1	FMDV inh 28µM
O=C(CCCOc1ccccc1)Nc1nc2ccccc2[nH]1	Marburg entry inh inconclusive
CCN1C(=O)[C@H]2[C@@H](c3ccc(-c4ccc(OC)cc4)cc3)N3CCC[C@@]3(C(=O)OC)[C@H]2C1=O	HCV inhibitor inconclusive, HCMV inh -101 (no result: Marburg entry inh, LASV entry inh)
Cc1ccc(Cn2c(CN3CCC(C(=O)O)CC3)cc3ccccc32)cc1	Marburg entry inh inconclusive (no result: HCV inhibitor)
CC(C)c1nc2cc(C(=O)N3CCNC(=O)C3c3cccc(F)c3)ccc2o1 (stereo not drawn)	none (no result: Marburg entry inh, LASV entry inh)
COC(OC)c1ccnc(-c2ccc(OC(=O)c3ccccc3)cc2)n1	none
CCCC[C@@H](CNC)NC[C@H](Cc1ccc(O)cc1)NCCc1ccc(OCC)cc1	HCV inhibitor inconclusive, HCMV inh -85 (no result: Marburg entry inh, LASV entry inh)
COc1ccc(Nc2ncc(C(=O)N3CCN(c4ccc(F)cc4)CC3)c3ccccc23)cc1	HCV inhibitor 11µM, Marburg entry inh inconclusive, FMDV inh inconclusive, HCMV inh -105!, LASV entry inh inconclusive
Clc1ccc(Cl)c(OCCCCN2CCNCC2)c1	HCV inhibitor inconclusive, Marburg entry inh 11µM, LASV entry inh inconclusive
O=C1OCCN/C1=C/C(=O)c1ccccc1	none (no result: HCV inhibitor, FMDV inh, HCMV inh, LASV entry inh)
Cn1nc(C(F)(F)F)c2cc(NC(=O)OCc3ccc(F)cc3)sc21	HCV inhibitor 10µM, FMDV inh inconclusive
COC(=O)C1CCN(C(=O)c2cc(OC)c(OC)c(OC)c2)CC1	none (no result: FMDV inh)
Cc1n[nH]c(C)c1S(=O)(=O)N1CCC(C(=O)Nc2cccc(F)c2)CC1	none (no result: Marburg entry inh, LASV entry inh)
CCc1ccccc1NC(=O)Cn1c(C(=O)OC)cc2oc(C)cc21	none (no result: HCV inhibitor, LASV entry inh)
Cc1cc2nc(-c3ccccc3Br)n(C(C(=O)NC(C)(C)C)c3ccccc3)c2cc1C (stereo not drawn)	HCMV inh -99 (no result: HCV inhibitor, Marburg entry inh, FMDV inh, LASV entry inh)
CC(=O)Nc1ccc(C(=O)N(C)C(C(=O)Nc2ccc(C)cc2)c2ccccn2)cc1 (stereo not drawn)	HCMV inh -63
CC1CCN(S(=O)(=O)c2ccc(Oc3ccc([N+](=O)[O-])cc3)cc2)CC1	HCV inhibitor inconclusive, FMDV inh inconclusive, HCMV inh -77.0, LASV entry inh inconclusive
CC(C)NC(=O)C(C)Oc1ccc(S(=O)(=O)NCc2ccc3c(c2)OCO3)cc1 (stereo not drawn)	none
CCOC(=O)c1ccc(NC(=O)CC2C(=O)N(c3ccccc3)C(=O)N2Cc2ccc(C)cc2)cc1 (stereo not drawn)	Marburg entry inh inconclusive (no result: HCV inhibitor)
CCOc1ccc(Nc2ccnc3cc(Cl)ccc23)cc1	HCMV inh -62 (no result: Marburg entry inh, LASV entry inh)
C/C(Cc1ccccc1)=N\NC(=O)CNC(=O)c1ccccc1Br	none
CCOC(=O)NN=C1C[C@@H](O)[C@@H](O)[C@@H]2[C@H]3C(=O)N(C[C@@H]4CCCO4)C(=O)[C@@H]3CC[C@H]12	none (no result: HCV inhibitor, FMDV inh, HCMV inh, LASV entry inh)
Cc1ccc(Cl)cc1-n1ncc2c(Nc3ccc4c(c3)OCCO4)ncnc21	FMDV inh inconclusive, HCMV inh -88, LASV entry inh inconclusive (no result: HCV inhibitor, Marburg entry inh)
COc1ccc2[nH]c3c(c2c1)[C@@H]1CCN2C(=O)CCC[C@H](C3)[C@H]12	HCMV inh -61 (no result: Marburg entry inh, LASV entry inh)
Cc1ccc(S(=O)(=O)N2CCN(c3ccccc3)CC2)cc1C(=O)NC1CCCCC1	HCV inhibitor inconclusive, FMDV inh inconclusive (no result: Marburg entry inh, LASV entry inh)
CCOC(=O)c1c(C)[nH]c(C(=O)N/N=C/c2cc([N+](=O)[O-])ccc2O)c1C	HCV inhibitor 11µM, Marburg entry inh inconclusive, LASV entry inh 6.5µM
Cc1c(O)cccc1C(=O)N[C@@H](CSc1ccccc1)[C@H](O)CN1C[C@H]2CCCC[C@H]2C[C@H]1C(=O)NC(C)(C)C	HCV inhibitor 10µM, FMDV inh inconclusive (no result: Marburg entry inh, LASV entry inh)
COc1ccc(CCNC(=O)C2CC2)cc1OC	none (no result: FMDV inh)
